{"source": "PubChem BioAssay", "note": "Records with an inconclusive call do not appear. Unmarked numbers belong to inactive results.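 The calls were made as follows: active = cell viability at or below a set limit in both duplicate runs, the limit being the all-compound median minus 4 SD (cut at about 23% in these data, passing the limit was not always enough); inconclusive = no clear call, values can overlap the other calls; inactive = the rest.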", "data": [{"experiment": "viability of HCT116 without oncogenic beta-catenin – human colon tumor cells, pilot screen (AID 823);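 also: 0% = wells killed by 20 µM Hyamine and 100% = untreated DMSO cell wells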", "settings": "HCT116 beta-catenin knockout viability, CellTiter-Glo, 60 h; at 10 µM; stronger effect = lower value", "units": {"viability": "%"}, "values": [{"smiles": "CCOC(=O)c1cc(-c2ccc(C)o2)nn1CCC#N", "viability": 101}, {"smiles": "Cc1cc(C)cc(N(CC(=O)NCc2ccco2)S(=O)(=O)c2c(C)noc2C)c1", "viability": 95.2}, {"smiles": "COc1ccc(OCCSc2ncnc3nc[nH]c23)cc1", "viability": 86.6}, {"smiles": "Cc1sc2ncnc(Sc3nnc4sc5ccccc5n34)c2c1C", "viability": 55.4}, {"smiles": "CC(=O)Nc1nc2n(n1)C(c1ccccc1)C=C(c1ccccc1)N2", "note": "(stereo unspecified)", "viability": 99.9}, {"smiles": "O=C(c1ccc(CS(=O)(=O)c2ccc(Br)cc2)o1)N1CCN(c2ncccn2)CC1", "viability": 86.2}, {"smiles": "CC(=O)c1cccc(NC(=O)c2cc(C(C)C)on2)c1", "viability": 104}, {"smiles": "Cc1ccccc1-c1noc(-c2cccs2)n1", "viability": 94}, {"smiles": "COc1ccc(OC)c(S(=O)(=O)Nc2ccc(OCC(=O)O)cc2)c1", "viability": 98.3}, {"smiles": "CC(=O)Nc1ccc(S(=O)(=O)Nc2cccc(C(=O)NC(C)(C)C)c2)cc1", "viability": 92.1}, {"smiles": "CCOC(=O)N1CCN(CC(=O)Nc2cc(OCC)ccc2OCC)CC1", "viability": 91.2}, {"smiles": "Cc1cc(C)cc(OCC(=O)Nc2cccc(-c3nc4ncccc4o3)c2)c1", "viability": 65.4}, {"smiles": "Oc1ccc(-c2nc3cnccn3c2Nc2ccc3c(c2)OCCO3)cc1", "viability": 83.7}, {"smiles": "CCOC(=O)c1ccc(N2C(=O)CC(C3CCCO3)C2=O)cc1", "note": "(stereo unspecified)", "viability": 101}, {"smiles": "CC(=O)N1CCc2cc(S(=O)(=O)Nc3ccccc3N3CCN(C)CC3)ccc21", "viability": 94.8}, {"smiles": "CC(=O)c1cccc(NC(=O)C2CCN(S(=O)(=O)c3ccc(F)cc3)CC2)c1", "viability": 92}]}]}
